HepG2 viability – counter-screen for TGF-b inhibitors: cytotoxicity in HepG2 cells; AID 588856; hit rate 0.76% among 410,000; Potency, µM (highest dose often 46.1 µM), actives largely listed as cytotoxic; HepG2 CAGA-GFP viability, ATP luminescence, 18 h
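CellTiter-Glo luminescence gave cytotoxicity after 18 hours at 37 degrees C. The cells were HepG2 CAGA-GFP in 1% FBS DMEM, stimulated with 500 pg/mL TGF-beta after compound addition. %Activity was normalised to no-cell wells (complete cell-killing) and DMSO (no toxicity), and curves were fitted and classified.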
ATXN2 expr inh – reduces ATXN2 reporter expression in HEK-293 cells; HEK-293 ATXN2-luciferase reporter, luminescence, 24 h; hit rate 0.72% among 360,000; Potency, µM (series often up to 57 µM), usual class: inhibitors; further: nearly all actives have a fitted effect of over 55% in size
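qHTS (up to 57 uM final) was run with 24 h compound exposure of reporter cells at 37 °C. Each well was multiplexed: SteadyGlo luminescence measured ATXN2-luciferase expression after a fluorogenic Gly-Phe-AFC viability readout (25 uM final).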
D3 antag – D3 dopamine receptor (human) antagonism; P35462; D3R cells, DiscoveRx beta-arrestin luminescence, antagonist mode; stronger effect = lower value; AID 652054; hit rate 2.5% among 360,000; max response, negative = inhibition, %; in the data active means max response below about -50%; inconclusive means no clear call, values can overlap the other calls
Target sequence (P35462 whole entry, looked up): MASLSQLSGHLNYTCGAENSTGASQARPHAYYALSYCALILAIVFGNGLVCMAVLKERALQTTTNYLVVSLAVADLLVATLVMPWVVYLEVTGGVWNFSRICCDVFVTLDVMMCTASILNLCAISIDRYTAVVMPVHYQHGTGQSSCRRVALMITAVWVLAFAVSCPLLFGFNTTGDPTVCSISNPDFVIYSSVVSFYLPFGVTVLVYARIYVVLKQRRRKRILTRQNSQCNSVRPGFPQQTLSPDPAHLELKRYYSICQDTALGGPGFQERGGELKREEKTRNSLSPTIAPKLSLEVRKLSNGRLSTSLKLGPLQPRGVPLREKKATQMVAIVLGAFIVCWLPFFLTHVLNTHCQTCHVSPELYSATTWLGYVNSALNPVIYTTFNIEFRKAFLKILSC
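Cells expressing the human receptor were seeded at 1500 cells/well, incubated overnight at 37 degrees C in 5% CO2, then exposed to library compounds with dopamine controls for 90 minutes at 37 degrees C before luminescent detection.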
DRD3 agonist – D3 dopamine receptor (human) agonism. P35462. D3R DiscoveRx beta-arrestin cells, luminescence, 90 min. max activation, %. hit rate 0.58% among 410,000. AID 652048; in the data active means max activation above about 30%
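Agonist-mode cell screen: cells plated at 1500/well and incubated overnight at 37 °C, then exposed to library compounds for 90 min at 37 °C. Detection reagent was added for 30–60 min at room temperature, and luminescence was read.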
S2 tox – reduces viability in counter-screen for ATXN expression inhibitors | S2 cells (HEK-293 line with an ATXN2-luciferase reporter) viability, CellTiter-Fluor protease fluorescence, 24 h | Potency, µM (top dose mostly 56.7 µM), most hits filed as cytotoxic | hit rate 0.49% among 400,000 | AID 651635; further: nearly all actives have a fitted effect of over 40% in size
TGFb inhibitor – TGF-b pathway inhibition; HepG2 CAGA-GFP TGF-b/SMAD3 reporter, GFP fluorescence, 18 h; TGF-beta stimulated, 500 pg/mL final; Potency, µM (doses to about 46.1 µM), hits mostly inhibitors; hit rate 1.2% among 410,000; AID 588855; further: nearly all actives have a fitted effect of over 65% in size
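Per well, imaged GFP fluorescence of HEPG2 CAGA-GFP cells gives the signal; cells get compound, then TGF-beta (500 pg/mL final), 18 h at 37 degrees C; %Activity versus -TGF-beta and +DMSO controls.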
Hits are given with their value. Most compounds without a hit are left out; they make up all but 4.7% or so of the library. Unless noted, the call rests on the fitted dose curve; in most records, active means well fitted curve in the direction sought with a large enough effect; inconclusive means small, poorly fitted or top-dose-only effect, or another doubt; inactive means no such curve, though single readings can be large; an effect the other way counts as inactive or inconclusive.

For Cc1cc(C)nc(-c2cccc3c2OC(CNC(=O)C2CCOC2)C3)n1 (stereo unspecified) the results were S2 tox inactive.
Screening Nc1ccc(-c2cc3ccccc3oc2=O)cc1 returned HepG2 viability inactive, ATXN2 expr inh 0.28µM, D3 antag inactive, DRD3 agonist inactive and TGFb inhibitor inactive.
Screening COc1ccc(N2CCN(CCOc3ccc4c(C)cc(=O)oc4c3)CC2)cc1 returned HepG2 viability inactive, ATXN2 expr inh inactive, D3 antag -50.9, DRD3 agonist inactive, S2 tox inactive and TGFb inhibitor inactive.
For CCNC(=O)C1(C)CCCN(CCOc2ccc(Cl)cc2)C1 (stereo unspecified) the results were HepG2 viability inactive, ATXN2 expr inh inactive, D3 antag inactive, DRD3 agonist inactive, S2 tox inactive and TGFb inhibitor inactive.
`COc1ccc(-c2cn(Cc3ccc(C(=O)c4ccccc4)cc3)nn2)cc1` gave HepG2 viability inactive, ATXN2 expr inh inactive, D3 antag inactive, DRD3 agonist inactive, S2 tox inconclusive and TGFb inhibitor 10µM.
O=C(Nc1nc2ccccc2[nH]1)c1ccc(F)cc1 was read as HepG2 viability inactive, ATXN2 expr inh inconclusive, D3 antag inactive, DRD3 agonist inactive, S2 tox inactive and TGFb inhibitor inactive.
Screening Cc1n[nH]c(=O)n1-c1ccc(OC(F)(F)F)cc1 returned HepG2 viability inactive, ATXN2 expr inh inactive, D3 antag inactive, DRD3 agonist inactive, S2 tox inactive and TGFb inhibitor inactive.
`COc1cc(NC(=O)Cn2cnc3sc(C)c(S(=O)(=O)N4CCC(C)CC4)c3c2=O)cc(OC)c1OC` gave HepG2 viability inactive, ATXN2 expr inh inactive, DRD3 agonist inactive, S2 tox inactive and TGFb inhibitor inactive.
For Cc1ccccc1-c1noc(-c2ccc(NCc3cccnc3)c([N+](=O)[O-])c2)n1 the results were HepG2 viability inactive, ATXN2 expr inh inactive, DRD3 agonist inactive, S2 tox inactive and TGFb inhibitor inactive.
CCOc1ccc(-c2cn3c(n2)sc2cc(C(=O)NCCCN4CCCCC4)ccc23)cc1 was read as HepG2 viability 2.5µM, ATXN2 expr inh inconclusive, DRD3 agonist inactive, S2 tox inconclusive and TGFb inhibitor inactive.
`CNC(=S)NC1CC2CCCC(C1)N2Cc1ccccc1OC` (stereo unspecified) gave HepG2 viability inactive, ATXN2 expr inh inactive, D3 antag -62, DRD3 agonist inactive, S2 tox inactive and TGFb inhibitor inactive.
Cc1nc2sccn2c1CN1CCC2(CC1)CC2C(=O)Nc1ccc2c(c1)OCO2 (stereo unspecified) was read as S2 tox inactive.
Screening O=C(NN=Cc1cc(Cl)ccc1[N+](=O)[O-])c1cccc2ccccc12 returned HepG2 viability inactive, ATXN2 expr inh inactive, D3 antag inactive, DRD3 agonist inactive, S2 tox inconclusive and TGFb inhibitor inactive.
COc1ccc(C(CNC(=O)c2ccc(Cl)c(NC(=O)c3cccs3)c2)N2CCCC2)cc1 (stereo unspecified) was read as HepG2 viability inactive, ATXN2 expr inh inactive, D3 antag -68, DRD3 agonist inactive, S2 tox inconclusive and TGFb inhibitor inactive.
`CCCCCCOC(=O)C(C#N)c1nc2ccccc2nc1N1CCN(CC)CC1` (stereo unspecified) gave HepG2 viability inactive, ATXN2 expr inh inactive, D3 antag -59, DRD3 agonist inactive, S2 tox inconclusive and TGFb inhibitor inactive.
`Cc1ccc(NC(=O)c2ccc([N+](=O)[O-])o2)c(C)c1` gave HepG2 viability inactive, ATXN2 expr inh inactive, D3 antag inactive, DRD3 agonist inactive, S2 tox inactive and TGFb inhibitor 13µM.
`COC(=O)c1sc2cccc(F)c2c1S(=O)(=O)N1CCN(c2ccccc2OC)CC1` gave HepG2 viability inactive, ATXN2 expr inh inactive, DRD3 agonist inactive, S2 tox inconclusive and TGFb inhibitor inconclusive.

High-throughput results deposited in PubChem by National Center for Advancing Translational Sciences (NCATS).
